The whole screen tested about 39,000 compounds, of which about 500 (1.3%) were called active. Many of the other results were omitted from the sample, so actives are more common in it than they were.
These molecules were tested on S. aureus RN4220 (assay: growth inhibition call (relative growth <= 0.2)). Conditions: 50 µM.
For `CN(Cc1ccccc1)C(=O)[C@H](Cc1ccc2ccccc2c1)NC(=O)[C@@H]1CCCN1C(=O)Nc1ccccc1[N+](=O)[O-]`, the growth inhibition call was “inactive”. `CCCNC(=O)N1[C@@H]2c3cccc(=O)n3C[C@H]1[C@H](CO)[C@H]2C(=O)NCC(F)(F)F` was tested, and the growth inhibition call was “inactive”. `C[C@@H]1CN([C@H](C)CO)C(=O)Cc2cc(NS(=O)(=O)c3ccccc3)ccc2O[C@H]1CN(C)CC1CC1` was tested, and the growth inhibition call was “inactive”. `C[C@@H]1CCCCO[C@H](CN(C)C(=O)Nc2ccc(C(F)(F)F)cc2)[C@@H](C)CN([C@H](C)CO)C(=O)c2cc(NC(=O)Cc3ccccc3)ccc2O1` was tested, and the growth inhibition call was “inactive”. `CC1(C)S[C@@H]2[C@H](NC(=O)C3(N)CCCCC3)C(=O)N2[C@H]1C(=O)O` was tested, and the growth inhibition call was “active”. In the case of `CC(C)C1=CC2=CCC3C(C)(C(=O)O)CCCC3(C)C2CC1` (stereo unspecified), the growth inhibition call is reported as “active”. In the case of `O=C(CN1CCOCC1)NCC[C@H]1CC[C@@H](NC(=O)c2ccccc2F)[C@H](CO)O1`, the growth inhibition call is reported as “inactive”. For `O=C(C[C@@H]1CC[C@@H]2[C@H](COC[C@@H](O)CN2C(=O)c2ccncc2)O1)NCc1ccc(-c2ccccc2)cc1`, the growth inhibition call was “inactive”. With `CC1(C)[C@@H](OC(=O)CCC(=O)O)CC[C@]2(C)[C@H]3C(=O)C=C4[C@@H]5C[C@@](C)(C(=O)O)CC[C@]5(C)CC[C@@]4(C)[C@]3(C)CC[C@@H]12` the growth inhibition call was “inactive”. In the case of `C[C@@H]1O[C@@H](O[C@H]2[C@@H](Oc3cc(O)c4c(c3)O[C@H](c3ccc(O)cc3)CC4=O)O[C@H](CO)[C@@H](O)[C@@H]2O)[C@H](O)[C@H](O)[C@H]1O`, the growth inhibition call is reported as “inactive”. `C[C@@H](Oc1ccccc1Cl)c1nc2ccc(Cl)cc2[nH]1` was tested, and the growth inhibition call was “active”. In the case of `O=C(Nc1ccccc1)c1ccccc1`, the growth inhibition call is reported as “inactive”. In the case of `O=C1C=CC(=O)N1`, the growth inhibition call is reported as “active”. In the case of `CC=C(C(=CC)c1ccc(O)cc1)c1ccc(O)cc1`, the growth inhibition call is reported as “active”. `CC(OC1OCCN(C(C)c2nc(=O)[nH][nH]2)C1c1ccc(F)cc1)c1cc(C(F)(F)F)cc(C(F)(F)F)c1` (stereo unspecified) was tested, and the growth inhibition call was “inactive”. For `COc1ccc2c3c([nH]c2c1)[C@@H](CO)N(Cc1ccc(cc1)Cl)C[C@]13CCN(CC1)Cc1ccccc1`, the growth inhibition call was “inactive”. With `C[C@@H]1CN([C@@H](C)CO)C(=O)Cc2cc(NS(=O)(=O)c3cccs3)ccc2O[C@H]1CN(C)S(C)(=O)=O` the growth inhibition call was “inactive”. `Cn1cnc(CCNC(=O)C[C@H]2CC[C@@H]3[C@H](COC[C@@H](O)CN3C(=O)Nc3ccc(C(F)(F)F)cc3)O2)c1` was tested, and the growth inhibition call was “inactive”. In the case of `CC(C)CC#Cc1ccc2c(c1)O[C@H](CN(C)C(=O)Cc1cccnc1)[C@@H](C)CN([C@H](C)CO)S2(=O)=O`, the growth inhibition call is reported as “inactive”. For `COc1ccc([C@@H](NC(=O)C2CCN(CCOc3ccc(Cl)cc3Cl)CC2)c2ccccn2)cc1`, the growth inhibition call was “inactive”. For `COc1ccc(S(=O)(=O)N(C)C[C@@H]2Oc3c(NS(=O)(=O)c4ccc(C)cc4)cccc3C(=O)N([C@H](C)CO)C[C@@H]2C)cc1`, the growth inhibition call was “inactive”. `Cc1cccc(S(=O)(=O)N2C[C@H](O)COC[C@@H]3O[C@@H](CC(=O)NCc4ccc5c(c4)OCO5)CC[C@H]32)c1` was tested, and the growth inhibition call was “inactive”. In the case of `O=C(N[C@@H](c1ccccc1)c1ccc2ccccc2n1)C1CCN(Cc2ccc(Oc3ccccc3)cc2)CC1`, the growth inhibition call is reported as “inactive”. With `C[C@@H]1CN([C@@H](C)CO)C(=O)c2cc(NC(=O)Nc3ccc(C(F)(F)F)cc3)ccc2O[C@@H](C)CCCCO[C@H]1CN(C)S(=O)(=O)c1cn(C)cn1` the growth inhibition call was “inactive”. In the case of `C/C(=C\C(=O)OCCCCCCCCC(=O)O)C[C@@H]1OC[C@H](C[C@@H]2O[C@H]2[C@@H](C)[C@H](C)O)[C@@H](O)[C@H]1O`, the growth inhibition call is reported as “inactive”. With `COC1=C2C[C@@H](C)C[C@H](OC)[C@H](O)[C@@H](C)/C=C(\C)[C@H](OC(N)=O)[C@@H](OC)/C=C\C=C(/C)C(=O)NC(=CC1=O)C2=O` the growth inhibition call was “inactive”. In the case of `CC(C)NC(=O)N(C)C[C@H]1Oc2ccc(NC(=O)CCC(F)(F)F)cc2C(=O)N([C@H](C)CO)C[C@@H]1C`, the growth inhibition call is reported as “inactive”. `O=C1O[C@H](c2ccccc2)[C@H](c2ccccc2)N2[C@H]1[C@@H](C(=O)N1CCN(c3ncccn3)CC1)[C@]1(C(=O)Nc3ccc(C#CC4=CCCCC4)cc31)[C@H]2c1ccc(O)cc1` was tested, and the growth inhibition call was “inactive”. With `C[C@H](CO)N1C[C@H](C)[C@@H](CN(C)C(=O)Nc2ccc(C(F)(F)F)cc2)OCc2cnnn2CCCC1=O` the growth inhibition call was “inactive”. In the case of `COc1ccccc1-c1ccc2c(c1)O[C@@H](CN(C)C(=O)c1cccnc1)[C@@H](C)CN([C@@H](C)CO)S2(=O)=O`, the growth inhibition call is reported as “inactive”. For `C[C@@H]1CCCCO[C@@H](CN(C)S(=O)(=O)c2ccc(F)cc2)[C@@H](C)CN([C@@H](C)CO)C(=O)c2cc(NC(=O)Cc3ccccc3)ccc2O1`, the growth inhibition call was “inactive”. For `S=c1[nH]cc(-c2ccccc2)[nH]1`, the growth inhibition call was “active”. In the case of `CCC1OC(=O)C(C)C(OC2CC(C)(OC)C(O)C(C)O2)C(C)C(OC2OC(C)CC(N(C)C)C2O)C(C)(O)CC(C)C(=O)C(C)C(O)C1(C)O` (stereo unspecified), the growth inhibition call is reported as “active”. In the case of `C[C@@H]1CN([C@H](C)CO)C(=O)c2cccc(NC(=O)Nc3ccc(F)cc3)c2O[C@@H]1CN(C)C(=O)Nc1ccc(C(F)(F)F)cc1`, the growth inhibition call is reported as “inactive”. With `Cc1noc(C)c1NC(=O)N(C)C[C@@H]1Oc2ccc(NC(=O)C3CC3)cc2CC(=O)N([C@H](C)CO)C[C@H]1C` the growth inhibition call was “inactive”. In the case of `CCOC(=O)CC1=NNC(=N)SC1`, the growth inhibition call is reported as “inactive”. In the case of `COCCNC(=O)C[C@@H]1CC[C@H]2[C@@H](COC[C@H](O)CN2S(=O)(=O)c2ccccc2C)O1`, the growth inhibition call is reported as “inactive”. In the case of `CO[C@H](CN(C)S(=O)(=O)c1cn(C)cn1)[C@H](C)CN(C(=O)Nc1ccc(C(F)(F)F)cc1)[C@H](C)CO`, the growth inhibition call is reported as “active”. For `NC1=CC(=O)c2ccccc2C1=O`, the growth inhibition call was “inactive”. In the case of `COc1cc(CN2CCC(C(=O)N[C@@H](c3ccc(-c4ccccc4)cc3)c3cnccn3)CC2)cc(OC)c1`, the growth inhibition call is reported as “inactive”. In the case of `C[C@@H]1CN([C@H](C)CO)S(=O)(=O)c2ccc(-c3cccnc3)cc2O[C@@H]1CN(C)C(=O)c1ccc2c(c1)OCO2`, the growth inhibition call is reported as “inactive”. In the case of `C[C@@H]1CN([C@H](C)CO)C(=O)c2cccc(NC(=O)C3CCCCC3)c2O[C@H]1CN(C)C(=O)Nc1ccc(C(F)(F)F)cc1`, the growth inhibition call is reported as “inactive”. `Cc1noc(C)c1NC(=O)Nc1ccc2c(c1)C(=O)N([C@@H](C)CO)C[C@H](C)[C@@H](CN(C)C(=O)Nc1ccc(C(F)(F)F)cc1)O2` was tested, and the growth inhibition call was “inactive”. For `COc1ccc(O)cc1`, the growth inhibition call was “inactive”. With `Cc1ccc(S(=O)(=O)N(C)C[C@H]2OCCCC[C@@H](C)Oc3ccc(NC(=O)c4ccccc4)cc3C(=O)N([C@@H](C)CO)C[C@@H]2C)cc1` the growth inhibition call was “inactive”. `C[C@@H]1CN([C@@H](C)CO)C(=O)c2c(c3ccccc3n2C)-c2ccccc2CO[C@H]1CN(C)Cc1ccc(F)cc1` was tested, and the growth inhibition call was “inactive”. `Cc1ccc(S(=O)(=O)N(c2cccc(-n3cc(CCC(=O)NO)nn3)c2)S(=O)(=O)c2ccc(C)cc2)cc1` was tested, and the growth inhibition call was “active”. For `Cc1noc(C)c1S(=O)(=O)N(C)C[C@@H]1Oc2ccc(NS(=O)(=O)c3ccc(F)cc3)cc2C(=O)N([C@H](C)CO)C[C@@H]1C`, the growth inhibition call was “inactive”. For `Cc1noc(C)c1NC(=O)Nc1ccc2c(c1)C(=O)N([C@@H](C)CO)C[C@@H](C)[C@H](CN(C)Cc1ccc(C(F)(F)F)cc1)OCCCC[C@H](C)O2`, the growth inhibition call was “inactive”. `CCCCCc1c2c(cc(O)c1C(=O)O)OC(=O)c1c(cc(OC)cc1C(=O)CCCC)O2` was tested, and the growth inhibition call was “active”. For `CS(=O)(=O)c1ccc(C(O)C(CO)NC(=O)C(Cl)Cl)cc1` (stereo unspecified), the growth inhibition call was “inactive”. `CCCN(C)C[C@H]1OCCCC[C@@H](C)Oc2ccc(NC(=O)Nc3ccc(C(F)(F)F)cc3)cc2C(=O)N([C@H](C)CO)C[C@H]1C` was tested, and the growth inhibition call was “inactive”. For `CNC(=O)c1cccc(NC(=S)NC)c1`, the growth inhibition call was “inactive”. In the case of `CO[C@@H]1CN(C)C(=O)c2cc(NC(=O)Nc3ccc(Cl)cc3)ccc2OC[C@@H](C)N(C(=O)Nc2c(C)noc2C)C[C@@H]1C`, the growth inhibition call is reported as “inactive”. With `COC(=O)C[C@@H]1CC[C@H]2[C@@H](COC[C@@H](O)CN2S(=O)(=O)c2ccc(F)cc2)O1` the growth inhibition call was “inactive”. For `CCCC#Cc1cnc2c(c1)C(=O)N([C@@H](C)CO)C[C@H](C)[C@@H](CN(C)C(=O)c1ccc3c(c1)OCO3)O2`, the growth inhibition call was “inactive”. For `COCCOC(=O)N1C(=O)[C@@]2(c3cc(C#CCC(C(=O)OC)C(=O)OC)ccc31)[C@H](C(=O)N1CCCCCCC1)[C@H]1C(=O)O[C@H](c3ccccc3)[C@H](c3ccccc3)N1[C@@H]2c1ccc(O)cc1`, the growth inhibition call was “active”. In the case of `O=C1OC(c2cc(I)c(O)c(I)c2)(c2cc(I)c(O)c(I)c2)c2ccccc21`, the growth inhibition call is reported as “inactive”. In the case of `C[C@H]1CN([C@@H](C)CO)C(=O)c2cc(NC(=O)Cn3cnnn3)ccc2O[C@@H]1CN(C)C(=O)Nc1ccccc1`, the growth inhibition call is reported as “inactive”. With `CC1CCc2cc(F)cc3c(=O)c(C(=O)O)cn1c23` (stereo unspecified) the growth inhibition call was “active”. For `Cc1noc(C)c1NC(=O)Nc1ccc2c(c1)C(=O)N([C@@H](C)CO)C[C@H](C)[C@H](CN(C)C(=O)Nc1ccc(C(F)(F)F)cc1)O2`, the growth inhibition call was “active”. `COc1cc(Cl)ccc1Oc1ccc(Cl)cc1Cl` was tested, and the growth inhibition call was “inactive”. For `COc1ccc(S(=O)(=O)N(C)C[C@@H]2Oc3ccc(NC(=O)Cc4ccccc4)cc3CC(=O)N([C@@H](C)CO)C[C@@H]2C)cc1`, the growth inhibition call was “inactive”. `CC1(C)S[C@@H]2[C@H](NC(=O)[C@H](NC(=O)N3CCNC3=O)c3ccccc3)C(=O)N2[C@H]1C(=O)O` was tested, and the growth inhibition call was “inactive”. In the case of `COCC(=O)N1C[C@@H](C)[C@@H](OC)CN(C)C(=O)c2cc(NC(=O)Nc3cccc(F)c3)ccc2OC[C@H]1C`, the growth inhibition call is reported as “inactive”. With `COc1ccc(S(=O)(=O)N2C[C@H](O)COC[C@H]3O[C@H](CC(=O)NCCN4CCCCC4)CC[C@@H]32)cc1` the growth inhibition call was “inactive”.
